According to PubChem BioAssay (EPA / NIEHS):
Inconclusive results are not listed. Active and inactive are the calls of the source. The calls were made as follows, unless noted: active = hit-call score of the fitted dose curve at least 0.9, where 1 is the maximum; inconclusive = response in the unintended direction; inactive = score below 0.9.

Experiments:
[1] = TOX21_p53_BLA_p2_viability: Viability Assessment in the Tox21 HCT-116 p53 Agonism Beta-lactamase Assay, Phase 2 (AID 2283591);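 also: actives lower the ATP signal meaning cytotoxicity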
Outline: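 Cytotoxicity readout: CellTiter-Glo ATP luminescence, 30 min at room temperature, after the beta-lactamase read. Cells were HCT116 exposed 16 h at 37C to compounds pin-transferred at 217-fold dilution from DMSO stocks.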

[2] = biological target: Cellular tumor antigen p53 (Homo sapiens) (UniProt P04637); test: TOX21_p53_BLA_p2_ratio: Tox21 HCT-116 p53 Agonism Beta-lactamase Assay, Ratio, Phase 2 (AID 2283592)
Sequence of Cellular tumor antigen p53 (Homo sapiens) (P04637 whole entry, looked up): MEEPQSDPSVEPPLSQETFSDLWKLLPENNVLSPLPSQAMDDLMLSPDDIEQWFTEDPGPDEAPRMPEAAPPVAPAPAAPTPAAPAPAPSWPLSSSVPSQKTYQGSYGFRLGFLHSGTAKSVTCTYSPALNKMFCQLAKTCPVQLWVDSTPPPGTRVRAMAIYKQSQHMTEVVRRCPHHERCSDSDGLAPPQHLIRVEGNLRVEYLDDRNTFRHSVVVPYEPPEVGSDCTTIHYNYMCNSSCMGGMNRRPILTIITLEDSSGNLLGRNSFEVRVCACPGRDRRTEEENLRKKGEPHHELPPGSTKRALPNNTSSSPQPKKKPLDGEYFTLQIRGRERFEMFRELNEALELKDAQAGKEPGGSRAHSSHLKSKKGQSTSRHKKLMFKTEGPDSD
Outline: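 Readout: blue/green (460/530 nm) FRET emission ratio after 2 h CCF4-AM loading at room temperature, excitation 405 nm. HCT116 p53 bla cells, 16 h compound exposure at 37C, 5% CO2; agonist direction fitted against DMSO baseline.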

[3] = biological target: Cellular tumor antigen p53 (Homo sapiens) (UniProt P04637); test: TOX21_p53_BLA_p3_ratio: Tox21 HCT-116 p53 Agonism Beta-lactamase Assay, Ratio, Phase 3 (AID 2283596)
Outline: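 Cells were seeded at 4000/well, rested 5 h at 37C, then dosed with DMSO compound solutions (217-fold dilution) for 16 h. CCF4-AM substrate was loaded for 2 h at room temperature, and the 460/530 nm emission ratio was fitted for gain of signal versus DMSO.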

[4] = TOX21_p53_BLA_p4_viability: Viability Assessment in the Tox21 HCT-116 p53 Agonism Beta-lactamase Assay, Phase 4 (AID 2283597);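 also: hits lower the luminescence signal meaning cytotoxicity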
Outline: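 ATP content by CellTiter-Glo luminescence, 30 min RT, read after the beta-lactamase ratio step. Cells: HCT116, 4000/well, compound added after 5 h, exposure 16 h at 37C. Signal loss = reduced viability.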

[5] = biological target: Cellular tumor antigen p53 (Homo sapiens) (UniProt P04637); test: TOX21_p53_BLA_p5_ratio: Tox21 HCT-116 p53 Agonism Beta-lactamase Assay, Ratio, Phase 5 (AID 2283599)
Outline: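 Beta-lactamase reporter ratio (blue 460 nm over green 530 nm, 405 nm excitation) after 2 h CCF4-AM loading, in HCT-116 cells exposed 16 h at 37 C to compounds pinned at 217-fold dilution. Increases relative to DMSO baseline scored.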

[6] = TOX21_p53_BLA_p5_viability: Viability Assessment in the Tox21 HCT-116 p53 Agonism Beta-lactamase Assay, Phase 5 (AID 2283600)
Outline: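 ATP luminescence (CellTiter-Glo, 30 min, RT) served as the viability read-out, with loss of signal indicating cytotoxicity. Compounds in DMSO were pinned at a 217-fold dilution onto 4000 cells/well and incubated 16 h, 37C.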

[7] = biological target: Cellular tumor antigen p53 (Homo sapiens) (UniProt P04637); test: TOX21_p53_BLA_p4_ratio: Tox21 HCT-116 p53 Agonism Beta-lactamase Assay, Ratio, Phase 4 (AID 2283601)
Outline: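 Signal is the blue/green (460nm/530nm) ratio of cleaved versus uncleaved CCF4-AM substrate, read after 2 h substrate loading. Cells were HCT116 carrying the p53-responsive beta-lactamase reporter, dosed 16 h at 37C, 5% CO2; CellTiter-Glo measured in parallel.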

[8] = test system: Brachyury (BRA) Protein Expression, Deisenroth Lab, TBXT (gene 6862); test: CCTE_Deisenroth_DEVTOX-GLR_legacy_Bra: (Legacy) CCTE's DevTox GLR-Endo Assay Evaluation of Brachyury (BRA) Protein Expression, Deisenroth Lab (AID 2284329; active = hit-call score of the fitted dose curve at least 0.9, where 1 is the maximum; inactive = score below 0.9)
Outline: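 Percent Bra-positive cells, scored by high-content imaging against a threshold of 5x BMAD over the undifferentiated control median, with the 0.2% DMSO median subtracted. RUES2-GLR cultures were dosed twice at 24 h intervals across a 48 h differentiation, at 1 nM–200 uM in ten steps, with n=4 replicates.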

[9] = CCTE_Deisenroth_DEVTOX-GLR_legacy_CellCount: (Legacy) Viability Assessment in CCTE's DevTox GLR-Endo Assay, Deisenroth Lab (AID 2284331; active = hit-call score of the fitted dose curve at least 0.9, where 1 is the maximum; inactive = score below 0.9); settings: actives raise or lower the signal
Outline: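 Seed RUES2-GLR 24 h; differentiate 48 h, dosing at 0 and 24 h; fix, stain nuclei; image 5 fields/well; count nuclei. Conc. 1 nM - 200 uM, single technical replicate, n=4 experiments; bidirectional fit vs 0.2% DMSO.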

[10] = test system: SRY-box transcription factor 17 (SOX17) Protein Expression, Deisenroth Lab, SOX17 (gene 64321); test: CCTE_Deisenroth_DEVTOX-GLR_legacy_Sox17: (Legacy) CCTE's DevTox GLR-Endo Assay Evaluation of SRY-box transcription factor 17 (SOX17) Protein Expression, Deisenroth Lab (AID 2284341; active = hit-call score of the fitted dose curve at least 0.9, where 1 is the maximum; inactive = score below 0.9); settings: actives raise or lower the signal
Outline: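 Using the RUES2-GLR line, compounds are tested as 10-point series during 48-h defined-media differentiation. Sox17 reporter fluorescence per cell determines positivity; endpoint is percentage positive, analysed bidirectionally versus DMSO baseline.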

[11] = test system: SRY-box transcription factor 2 (SOX2) Protein Expression, Deisenroth Lab, SOX2 (gene 6657); test: CCTE_Deisenroth_DEVTOX-GLR_legacy_Sox2: (Legacy) CCTE's DevTox GLR-Endo Assay Evaluation of SRY-box transcription factor 2 (SOX2) Protein Expression, Deisenroth Lab (AID 2284346; active = hit-call score of the fitted dose curve at least 0.9, where 1 is the maximum; inactive = score below 0.9)
Outline: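 Percent Sox2-positive cells was scored by high-content imaging of 5 fields per well. Positivity cutoff was 5x BMAD over the directed endoderm control, and the DMSO median was subtracted. Cells were RUES2-GLR, dosed twice at 24-h intervals over 48 h of differentiation (1 nM-200 uM).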

[12] = test system: SRY-box transcription factor 17 (SOX17) Protein Expression, Deisenroth Lab, SOX17 (gene 64321); test: CCTE_Deisenroth_DEVTOX-GLR_Endo_SOX17: CCTE's DevTox GLR-Endo Assay Evaluation of SRY-box transcription factor 17 (SOX17) Protein Expression, Deisenroth Lab (AID 2284413; active = hit-call score of the fitted dose curve at least 0.9, where 1 is the maximum; inactive = score below 0.9)
Outline: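 RUES2-GLR human pluripotent cells were seeded 24 h, then differentiated toward endoderm for 48 h with two chemical exposures 24 h apart (10-point series, 1 nM - 200 uM). Nuclei-stained fixed cells were imaged; endpoint is percent change in SOX17+ cells versus 0.2% DMSO.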

[13] = CCTE_Deisenroth_DEVTOX-GLR_Endo_CellCount: Viability Assessment in CCTE's DevTox GLR-Endo Assay, Deisenroth Lab (AID 2284420; active = hit-call score of the fitted dose curve at least 0.9, where 1 is the maximum; inactive = score below 0.9)
Outline: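 Nuclei counted by fluorescence microscopy as a surrogate for cell number, expressed as percent change relative to 0.2% DMSO control. Human RUES2-GLR cells, 48 h differentiation, dosed twice; 1 nM - 200 uM series.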

[14] = test system: SRY-box transcription factor 17 (SOX17) Protein Expression, Deisenroth Lab, SOX17 (gene 64321); test: CCTE_Deisenroth_DEVTOX-GLR_Pluri_SOX17: CCTE's DevTox GLR-Pluri Assay Evaluation of SRY-box transcription factor 17 (SOX17) Protein Expression, Deisenroth Lab (AID 2284427)
Outline: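 Readout: percent SOX17+ cells (SOX17+ count/cell count) by high-content imaging of an inducible fluorescent reporter, corrected for 0.2% DMSO solvent control. RUES2-GLR cells, 48 h differentiation, dosed twice at 24 h intervals, 1 nM - 200 uM.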

[15] = test system: Brachyury (BRA) Protein Expression, Deisenroth Lab, TBXT (gene 6862); test: CCTE_Deisenroth_DEVTOX-GLR_Pluri_BRA: CCTE's DevTox GLR-Pluri Assay Evaluation of Brachyury (BRA) Protein Expression, Deisenroth Lab (AID 2284429)
Outline: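 Percent BRA+ cells (BRA+ count over total cells) by high-content imaging of fixed RUES2-GLR cultures, corrected by 0.2% DMSO control. Cells received two doses over 48-hour differentiation, 1 nM–200 uM, n=4 experiments.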

[16] = CCTE_Deisenroth_DEVTOX-GLR_Pluri_CellCount: Viability Assessment in CCTE's DevTox GLR-Pluri Assay Evaluation of Total Cell Counts, Deisenroth Lab (AID 2284430; active = hit-call score of the fitted dose curve at least 0.9, where 1 is the maximum; inactive = score below 0.9)
Outline: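 Cytotoxicity readout: fluorescent nuclei counts by high-content imaging, expressed as percent change relative to 0.2% DMSO. Human RUES2-GLR pluripotent line differentiated 48 h, dosed twice at 24-h intervals across 1 nM - 200 uM (10 points).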

Measured: AC50

Cc1ccccc1C(=O)N1CC/C(=N\OS(=O)(=O)O)c2ccc(Cl)cc21
inactive: [1] | [2] | [3] | [4] | [5] | [6] | [7]

CNCCc1ccccn1
inactive: [1] | [2] | [3] | [4] | [6] | [7]

CCCCCCCCCCCC[N+](C)(C)CC(=O)O
inactive: [1] | [2] | [3] | [4] | [5] | [7]

O=S(=O)(O)CCO
inactive: [1] | [2] | [3] | [4] | [6] | [7]

COc1ccc(C(=O)Nc2ccccc2CCC2CCCCN2C)cc1 (stereo not given)
inactive: [1] | [2] | [3] | [4] | [6]

CCCCCN(CCCCC)C(=O)C(CCC(=O)O)NC(=O)c1ccc(Cl)c(Cl)c1 (stereo not given)
inactive: [1] | [2] | [3] | [4] | [5] | [6] | [7]

Cc1ccc([N+](=O)[O-])cc1Cl
inactive: [1] | [2] | [3] | [4] | [5] | [6] | [7]

CC(C)(O)C(=O)O
inactive: [1] | [2] | [3] | [4] | [5] | [7]

O=c1[nH]c(=O)n([C@H]2C[C@H](O)[C@@H](CO)O2)cc1Br
active: [8] 11.7 µM | [9] 10.2 µM | [10] 0.857 µM | [11] 14.4 µM | [12] 0.657 µM | [13] 10.2 µM | [15] 79.6 µM | [16] 23.7 µM
inactive: all other assays above

CC(NNC(=O)c1ccccc1)c1ccccc1 (stereo not given)
inactive: [1] | [2] | [3] | [4] | [5] | [7]

Cc1ccccc1OCC1CO1 (stereo not given)
inactive: [1] | [2] | [3] | [4] | [6] | [7]

N#CCC(=O)NN
inactive: [1] | [2] | [3] | [4] | [5] | [6] | [7]
